Screening results (PubChem BioAssay)
Compounds with a hit are over-represented: about 1.5% of the library has one in this group of screens.
IDE act: human IDE activators in live cells, primary screen, fluorescence polarization, HEK cells, FAbeta-B substrate; FAbeta-B cleavage; 0% vehicle, 100% cell-free pure enzyme wells; AID 493087, 2011; activation, % at 5.96 µM; 340,000 compounds, 0.073% hits;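 active = activation above the mean of all tested compounds plus 3 SD, set per screening campaign, cut at about 17% in these data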
CRFBP-R2 block: antagonists of CRF-BP/CRF-R2 complex, primary screen, cell-based, HEK293, calcium dye fluorescence, uHTS; inhibition, % at 11.8 µM; 350,000 compounds, 0.59% hits; AID 588475, 2011; CRF-induced calcium fluorescence;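 active = inhibition of the ligand-induced calcium signal above about 50% at the single tested concentration, limit read from the data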
CRFBP-R2 agonist: agonists of CRF-BP/CRF-R2 complex, primary screen, cell-based, HEK293, calcium dye fluorescence, uHTS; activation, % at 13.2 µM; AID 588473, 2011; calcium dye fluorescence (FLIPR); percent of saturating CRF peptide response; 350,000 compounds, 0.46% hits; CRF-binding protein / CRF receptor 2 complex (human);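 active = activation of at least 50%, plus an integration ratio under a set limit after plate pattern correction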;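 note: plate controls were neutral control wells without compound for no effect and CRF at EC100 for full effect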
RTF Ca sens act: cardiac RTF calcium sensitivity activators, primary screen, biochemical, IANBD-TnC fluorescence, EC20 calcium; Troponin I, cardiac muscle (Homo sapiens) + Troponin T, cardiac muscle (Homo sapiens) + …; IANBD-labeled TnC RTF fluorescence at EC20 calcium; 0% EC20 calcium, 100% full calcium; activation, % at 7.2 µM; 340,000 compounds, 0.24% hits;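 active = activation above the mean over all tested compounds plus 3 SD, cut at about 30% in these data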;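 note: rise in fluorescence read as greater calcium sensitivity of cardiac thin filaments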
IDE cell inh: human IDE inhibitors in live cells, primary screen, fluorescence polarization, HEK cells, FAbetaB substrate. Insulin-degrading enzyme (Homo sapiens), P14735. FAbetaB cleavage. inhibition, % at 5.59 µM. 320,000 compounds, 0.41% hits. AID 434962, 2010;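 active = percent inhibition above the average of all tested compounds plus 3 SD, set per screening campaign, cut at about 16% in these data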;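 note: IDE supplied by intact live HEK cells; FP after avidin binding of uncleaved biotin substrate so inhibition keeps polarization high; 0% = DMSO wells and 100% = 60 µM reference IDE inhibitor Ii1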
Cardiac RTF inh: cardiac RTF calcium sensitivity inhibitors, primary screen, biochemical, IANBD-TnC fluorescence, EC70 calcium; Troponin I, cardiac muscle (Homo sapiens) + Troponin T, cardiac muscle (Homo sapiens) + …; IANBD-labeled cardiac RTF, Ca2+ fluorescence; inhibition, % at 7.15 µM; 340,000 compounds, 0.12% hits;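 active = inhibition above the mean inhibition of all tested compounds plus 3 SD, cut at about 17% in these data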;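 note: assay run at fixed EC70 calcium of 1.6 mM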
* marks the source's active call; other numbers are inactive results; nt = no result given.

SMILES	IDE act	CRFBP-R2 block	CRFBP-R2 agonist	RTF Ca sens act	IDE cell inh	Cardiac RTF inh
CCc1ccc2[nH]c(C(=O)Nc3ccc4c(c3)OCO4)cc2c1	-1	69*	-5	4	1	0
CCCN(CCC)S(=O)(=O)c1ccc(C(=O)Nc2nnc(-c3cccc(OC)c3)o2)cc1	0	-86	100*	8	2	-3
CCCCn1c(N)c(N(CC)C(=O)c2cc(S(=O)(=O)N3CCCCCC3)ccc2OC)c(=O)[nH]c1=O	-1	-12	1	3	1	-2
CC1CCCC(NC(=O)COC(=O)[C@@H](NC(=O)c2ccccc2Cl)C(C)C)C1C (some centres undefined)	2	5	0	0	-1	-4
COCCNc1nc2c(S(=O)(=O)c3cc(C)ccc3C)nnn2c2ccccc12	4	50*	0	-1	-4	4
C=CCSc1nnc(NC(=O)CN2C(=O)NC3(CCCC3)C2=O)s1	3	-23	0	-2	-1	0
CN1C(=O)/C(=C\c2ccc(N(C)C)cc2)OC1=S	-124	-187	211*	46*	nt	-132
O=C/C(=C\Nc1ccccn1)c1nc2cc(Cl)ccc2o1	2	80*	-3	3	4	-4
CC(C)C[C@H]1CN=C(Nc2ccccc2)N1CC1CCCCCC1	4	-4	6	-4	6	-5
O=C(NCc1cccc(Cl)c1)c1cccc(S(=O)(=O)N2CCCC2)c1	-2	-52	87*	1	-6	6
Cc1cc(C)cc(N2C(=O)CSC2c2cccs2)c1 (centres undefined)	6	-68	51*	6	-3	-11
COc1cc(/C=C/c2sc3ccccc3[n+]2CCCS(=O)(=O)[O-])ccc1O	-13	-14	19	68*	10	-85
COCCn1c(=O)[nH]c(=O)c2cc(C(=O)c3cc(Cl)ccc3O)cnc21	4	-9	99*	1	-5	6
Cc1ccc(/C=C/C(=O)OCC(=O)NC(=O)NCc2ccco2)cc1	4	-6	-1	-1	-1	-16
COc1ccc2[nH]c3c(c2c1)CCNC3c1ccc([N+](=O)[O-])o1 (centres undefined)	2	-24	14	33*	-1	-32
COc1ccc(NC(=O)C(NC(=O)c2ccc(C)cc2)c2ccccc2)cc1 (centres undefined)	-1	-13	0	3	2	-1
CCC1CCCCN1CCCNC(=O)CCC(=O)N1CCOc2ccccc21 (centres undefined)	3	0	-2	-6	2	-5
Cc1ccc(S(=O)(=O)N2CCC(C(=O)NCCN3CCOCC3)CC2)cc1	nt	-12	0	nt	nt	nt
O=C1c2cccnc2-c2ncccc21	3	11	-2	9	7	4
CCCCCCCCCCCC1=C(O)C(=O)C=C(O)C1=O	5	-88	62*	-13	7	10
CN1C(=O)[C@H]2[C@@H](c3ccc(C(F)(F)F)cc3)N[C@]3(CCCN(Cc4ccco4)C3=O)[C@H]2C1=O	nt	10	1	nt	nt	nt
COC(=O)C1CCN(C(=O)COC(=O)c2cc(-c3ccccc3)nc3ccc(OC)cc23)CC1	-1	-11	0	-1	2	-4
CC(=O)c1ccccc1NC(=O)Cn1c(=O)cnc2ccccc21	-2	72*	1	-1	4	-6
Cc1ccc(-n2nc(C)c(Sc3ccccc3[N+](=O)[O-])c2N)cc1	-4	52*	0	-1	5	-2
O=C1N=C(N2CCN(c3ccccc3)CC2)S/C1=C\c1cn[nH]c1-c1ccccc1	-13	0	1	5	9	-3
SMILES	IDE act	CRFBP-R2 block	CRFBP-R2 agonist	RTF Ca sens act	IDE cell inh	Cardiac RTF inh
CN1C(C)(C)CC(=NO)CC1(C)C	4	-4	-2	-9	nt	-5
O=c1c2c(C(F)(F)F)cc(C(F)(F)F)nc2[nH]n1-c1ccccc1	-5	12	-1	1	0	-2
CO/N=C/C=C1/N(C)c2ccccc2C1(C)C	6	-4	0	1	2	-3
CC1CC(C)CN(S(=O)(=O)c2ccc(C(=O)NNC(=O)c3ccccc3F)cc2)C1 (centres undefined)	3	-12	-1	1	0	-1
CCOc1ccc(C2C=C(c3ccc(C)cc3)Nc3nnnn32)cc1 (centres undefined)	-49	-30	69*	54*	6	-76
CC1(C)C2CC=C(/C=N/NC(=O)c3ccccc3O)C1C2 (centres undefined)	-3	59*	47	1	2	-7
COc1ccc(/C=C2/SC(c3ccc(C)cc3)=NC2=O)cc1OC	-16	-32	36	28	-5	-33
COc1ccc(C(=O)Cn2cnc3ccccc3c2=O)c(OC)c1	-2	-38	54*	2	nt	-4
CCN(CC)c1ccc(/C=C(\C#N)C(=O)NCc2ccccc2)cc1	-17	-25	31	36*	23*	-14
Cc1ccc2c(CC(=O)Nc3sccc3C(N)=O)coc2c1	-4	-58	95*	0	8	-7
Cc1cc(/C=N/NC(=O)c2ccoc2C)cc(C)c1O	nt	68*	0	nt	nt	nt
O=C(O)C(c1ccccc1)N1C(=O)/C(=C\c2ccc(-c3ccc(Br)cc3)o2)SC1=S (centres undefined)	-32	-57	85*	63*	nt	-65
CC(=O)N1CCN(c2ccnc3cc(Cl)ccc23)CC1	-18	2	-1	10	9	5
Cc1ccc(C(=O)NNC(=O)c2ccco2)cc1	2	9	-1	7	2	-27
COc1cccc(N(C(=O)C2CSC(=O)C2)C(C(=O)NC(C)(C)C)c2ccncc2)c1 (centres undefined)	9	9	-1	2	0	-8
CSCC[C@H](NC(=O)OC(C)(C)C)C(=O)NCC1CCC(C(=O)N[C@@H](Cc2ccccc2)C(=O)O)CC1 (some centres undefined)	1	9	0	-4	5	-3
COc1ccc(/C=N/Nc2ccc([N+](=O)[O-])cc2S(=O)(=O)N2CCN(C)CC2)cc1	5	-52	56*	4	-3	-3
O=C(N/N=C/c1ccccn1)c1cccs1	5	62*	0	0	4	3
Cc1ccc(C(=O)NNC(=S)NC(=O)c2ccco2)cc1	1	35	97*	6	4	-13
O=C(Cn1c(=O)cnc2ccccc21)Nc1ccccc1N1CCOCC1	1	4	0	0	-2	-6
